FUS suppressor = qHTS for Suppressors of FUS Proteinopathy: Primary screen using FUS-linked yeast assay. Potency, µM (highest dose often 76.6 µM), hits mostly activators. 390,000 compounds, 0.24% hits. AID 1347120, 2019. S. cerevisiae FUS-expressing, growth rescue, OD600, 24 h; note: nearly all actives have a fitted effect of over 55% in size
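Toxicity suppression screen in FUS-yeast. Cells induced with 2% galactose, starting OD 0.005, treated 24hr at 30C with compounds at multiple final concentrations; growth by OD600.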
Abeta yeast res = qHTS for compounds that reverse cellular toxicity of Amyloid beta (A-beta) peptide in yeast: Primary Screen; yeast expressing A-beta42, growth rescue, OD600, 48 h; response scale: 0% DMSO, 100% iron-clioquinol control; Potency, µM (doses to about 46.1 µM), most hits filed as activators; 410,000 compounds, 0.063% hits; AID 1347071, 2019; note: nearly all actives have a fitted effect of over 55% in size
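Growth rescue measured by 600 nm absorbance after 48 h yeast culture at 30 C with compound. Values normalized between DMSO and an equimolar ferric chloride plus clioquinol control.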
TDP-43 yeast inh = qHTS of TDP-43 Inhibitors | AID 652104, 2013 | Potency, µM (doses to about 46.1 µM), actives largely listed as activators | 410,000 compounds, 1.8% hits | TDP-43 expressing yeast growth rescue, BacTiter-Glo, 24 h; note: nearly all actives have a fitted effect of over 50% in size
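Luminescence from BacTiter-Glo reports growth of TDP-43-expressing yeast after 24 hr at 30 deg C with compound. Cells were raffinose-pregrown to mid-log, then seeded in galactose medium at OD600=0.02.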
aSyn yeast inh = qHTS of alpha-syn Inhibitors | 370,000 compounds, 0.14% hits | Potency, µM (series often up to 46.1 µM), hits mostly activators | Yeast expressing alpha-synuclein, growth rescue, BacTiter-Glo, 24 h | AID 652106, 2013; note: nearly all actives have a fitted effect of over 65% in size
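Rescue of yeast growth: cells expressing toxic alpha-synuclein, induced in galactose at OD600 0.02, incubated with compound 24 h at 30 C. ATP luminescence quantified growth; inhibitors of toxicity appear as activators.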
uPA surface inh = qHTS for Inhibitors of Cell Surface uPA Generation; cell surface uPA generation assay, qHTS; AID 540303, 2011; 330,000 compounds, 0.31% hits; Potency, µM (highest dose often 38.3 µM), most hits filed as inhibitors; active = well fitted inhibition curve with a large enough effect; inconclusive = small, poorly fitted or top-dose-only effect; inactive = no such curve, though single readings can be large or run the other way; tested in mouse RAW 264.7 cells; note: nearly all actives have a fitted effect of over 55% in size
BCR signal inh = qHTS Assay to Find Inhibitors of Chronic Active B-Cell Receptor Signaling; ABC-DLBCL IkBa-CBG/CBR reporter, luminescence ratio, 4 h; Potency, µM (doses to about 46.1 µM), usual class: inhibitors; 340,000 compounds, 0.05% hits; AID 493014, 2011; active = well fitted inhibition curve with a large enough effect in the signal ratio, with a control signal flat, not every such curve was filed as active; inconclusive = small, poorly fitted or top-dose-only effect, or effect the other way, or a change in a side signal; the % refers to the signal ratio
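Cell line TMD8 (human ABC DLBCL), stably expressing tet-inducible CBG68-IkBa fusion and CBR; IMDM/0.5% FBS; cpd up to 46 uM; dox induction, 4 h, 37C/5% CO2; dual luminescence; green/red ratio; MG132 control.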
Of the large screens only hits and unclear results are named; the others gave an inactive call. This is a sample that favours compounds with a hit; in the whole collection about 2.3% have one here. Unless noted, calls come from the whole dose curve; as a rule, active = well fitted curve in the direction sought with a large enough effect; inconclusive = small, poorly fitted or top-dose-only effect, or another doubt; inactive = no such curve, though single readings can be large; an effect the other way counts as inactive or inconclusive.

CCC1=C(OC(=O)N(CC)CC)N2C(=O)OC(=NCC(=O)OC)[C@]2(C)[C@H]2C1=CC[C@H]1C(=O)N(C)C(=O)[C@H]12	BCR signal inh inconclusive
O=C(CSc1nnc(-c2ccco2)o1)c1ccccc1Cl	FUS suppressor 22µM, TDP-43 yeast inh inconclusive, BCR signal inh inconclusive
O=C(O)c1cccc(-c2ccc3c(c2)OCO3)c1	TDP-43 yeast inh 12.6µM, BCR signal inh inconclusive
Cc1cc(C)nc(NC2=NCC(=O)N2c2cc(Cl)cc(Cl)c2)n1	none
O=C(COc1ccccc1)Nc1cccc(S(=O)(=O)N2CCCC2)c1	BCR signal inh inconclusive
C/C(=N/NC(=O)c1cc2ccccc2cc1O)C1C(=O)c2ccccc2C1=O	FUS suppressor 7.08µM, BCR signal inh inconclusive
Cc1ccc(S(=O)(=O)Nc2ccccc2C(=O)Nc2nc(-c3ccc(F)cc3)cs2)cc1	uPA surface inh 13µM (no result: FUS suppressor)
Cc1ccc(-c2ccc(NC(=O)C3C4C=CC(C4)C3C(=O)O)cc2)o1 (stereo unspecified)	FUS suppressor inconclusive, BCR signal inh inconclusive
O=C(Nc1cccnc1)c1coc(=O)c2ccccc12	BCR signal inh 18µM
O=C(O)[C@H]1CCCN1C(=O)c1ccccc1N1C(=O)[C@@H]2Cc3c([nH]c4ccccc34)C(c3cccc(Cl)c3)N2C1=O (stereo partly specified)	none
Cc1ccc(-n2cc(C(=O)c3cc(Cl)ccc3O)cc(C#N)c2=O)cc1	TDP-43 yeast inh 14.1µM, BCR signal inh inconclusive (no result: FUS suppressor)
O=C(CCC1N=C2c3ccccc3N=C(SCc3cccc(Cl)c3)N2C1=O)NCCc1ccccc1 (stereo unspecified)	FUS suppressor inconclusive, TDP-43 yeast inh inconclusive (no result: aSyn yeast inh, uPA surface inh, BCR signal inh)
Cn1cnc2c1c(=O)n(Cc1ccc(Cl)cc1Cl)c(=O)n2C	TDP-43 yeast inh 22.4µM
COc1cc(OC)cc(C(=O)OCn2nnc3ccccc3c2=O)c1	none
Cn1nc(-c2ccccc2)c(CO)c1Oc1cccc(C(F)(F)F)c1	TDP-43 yeast inh 11.2µM
Cc1cc(C)n(-c2cc(C(C)(C)C)nc3c(-c4ccccc4)cnn23)n1	TDP-43 yeast inh 14.1µM
CCN(CC)C(=O)OCc1c(-c2ccccc2)ncc2ccccc12	BCR signal inh inconclusive
O=C(c1cccs1)N1CCN(c2nc3c(F)cc(F)cc3s2)CC1	TDP-43 yeast inh inconclusive, BCR signal inh inconclusive
CNC(=O)c1sc2nc(-c3ccc(OC)cc3)cn2c1C	uPA surface inh inconclusive, BCR signal inh inconclusive
COc1ccc(-c2csc(C(O)(c3ccccc3)C(F)(F)F)n2)cn1 (stereo unspecified)	FUS suppressor inconclusive (no result: uPA surface inh, BCR signal inh)
Cc1cccc(N2CCN(C(=O)c3ccc4nc(N5CCCCC5)sc4c3)CC2)c1C	TDP-43 yeast inh inconclusive
CSc1ccc(/C=N\Nc2nncn2N)cc1	uPA surface inh inconclusive, BCR signal inh inconclusive
Cc1sc(NC(=O)c2ccco2)c(C(c2cccnc2)N2CCN(c3ccc(F)cc3)CC2)c1C (stereo unspecified)	FUS suppressor inconclusive, TDP-43 yeast inh 25µM, aSyn yeast inh inconclusive, uPA surface inh inconclusive
Cc1cc2nc(N3CCN(C(=O)c4ccco4)CC3)sc2cc1C	BCR signal inh inconclusive
COc1cc(C(=O)Nc2ccc3c(c2)N(C(=O)CCN(C)C)c2ccccc2CC3)cc(OC)c1OC	BCR signal inh inconclusive
O=C(NCc1ccccn1)c1cc(-c2ccncc2)nc2ccccc12	none
O=C(O)CN1C(=O)/C(=C\c2cccc(OCc3ccc(F)cc3)c2)SC1=S	Abeta yeast res 5µM, BCR signal inh inconclusive
Cc1cccc(NC(=O)c2ccc(C(=O)c3ccccc3)cc2)n1	TDP-43 yeast inh inconclusive, BCR signal inh inconclusive
COc1ccc(N(C(=O)c2cc(OC)c(OC)c(OC)c2)S(=O)(=O)c2ccc(C)cc2)cc1	FUS suppressor 31.6µM (no result: aSyn yeast inh, uPA surface inh, BCR signal inh)
Cc1snc(SCC(=O)c2ccc([N+](=O)[O-])cc2)c1C#N	TDP-43 yeast inh 22.4µM
Cc1c2n(c3ccccc13)CC/C2=N\O	TDP-43 yeast inh 11.2µM, BCR signal inh inconclusive
CS(=O)(=O)Nc1ccccc1C(=O)OCC(=O)N1CCC(c2ccccc2)=N1	FUS suppressor inconclusive, TDP-43 yeast inh 25µM, BCR signal inh inconclusive
CCOC(=O)c1cc(C#N)c(Oc2cccc(C(F)(F)F)c2)nc1-c1ccccc1	none
O=Nc1c(O)n(Cc2ccccc2)c2ccccc12	none
O=C(OCc1csc(-c2ccccc2)n1)c1ccc(O)cc1	TDP-43 yeast inh 10µM
CCC(=O)N1c2ccc(S(=O)(=O)N3CCN(c4ccccc4Cl)CC3)cc2CC1C (stereo unspecified)	FUS suppressor inconclusive, TDP-43 yeast inh 35.5µM
Cc1ccc(C)c(N2CCN(C(=O)c3ccc4nc(N5CCOCC5)sc4c3)CC2)c1	FUS suppressor inconclusive, TDP-43 yeast inh 12.6µM
Cc1cc(C)n2nc(Cc3ccccc3)nc2n1	none (no result: FUS suppressor)
Cc1ccc(NC(=O)C2CC(=O)N(c3ccc4c5c(cccc35)CC4)C2)cc1 (stereo unspecified)	FUS suppressor inconclusive, TDP-43 yeast inh inconclusive
Cn1nnnc1SCc1csc(Nc2ccccc2)n1	none
CC(=O)N1CCc2c(sc3c2c(=O)n(CCc2ccccc2)c(=O)n3Cc2ccc(Cl)cc2)C1	FUS suppressor inconclusive, TDP-43 yeast inh 32µM (no result: aSyn yeast inh, uPA surface inh, BCR signal inh)
O=C(CSc1nccc(-c2cccs2)n1)Nc1ccc(F)c(Cl)c1	Abeta yeast res inconclusive, TDP-43 yeast inh inconclusive
CC1(C(=O)NS(=O)(=O)c2ccccc2Cl)CCN1C(=O)C1(c2ccc(Cl)cc2)CC1 (stereo unspecified)	TDP-43 yeast inh 35µM (no result: uPA surface inh, BCR signal inh)
O=C(O)Cn1nc(-c2ccccc2)cc1-c1ccccc1	none
Cc1ccc2cc3cc(C(=O)N4CCN(C(=O)c5ccco5)CC4)sc3nc2c1	TDP-43 yeast inh 12.6µM, BCR signal inh inconclusive
COC(=O)[C@]12C[C@H](CC(=O)N3CCCCC3)C(=O)N(Cc3cccc4ccccc34)C1=C[C@H](C(C)C)O[C@@H]2C1CC1	none (no result: Abeta yeast res, TDP-43 yeast inh, aSyn yeast inh, uPA surface inh, BCR signal inh)
CCOC(=O)C1CCN(S(=O)(=O)c2ccc(OC)c(OC)c2)CC1	none (no result: uPA surface inh)
COc1ccccc1CC1(C)C(=O)Nc2c(Cl)cccc21 (stereo unspecified)	TDP-43 yeast inh inconclusive, aSyn yeast inh inconclusive (no result: uPA surface inh, BCR signal inh)
CCOC(=O)[C@@H]1[C@H]2COc3ccccc3[C@@H]2N2C(=O)N(c3ccc(Cl)cc3)C(=O)[C@@]12C	BCR signal inh inconclusive
CCC(=O)Nc1ccc(Cl)c(NC(=S)NC(=O)c2ccco2)c1	TDP-43 yeast inh 11.2µM
Cn1c(SCc2ccc(F)cc2)nnc1-c1cnccn1	BCR signal inh inconclusive
O=C(CSc1nnc(NC(=O)c2ccccc2)s1)NCC1CCCO1 (stereo unspecified)	uPA surface inh inconclusive (no result: FUS suppressor)
Cc1ccc(C2CC(=O)Nc3c2ccc2ccccc32)cc1[N+](=O)[O-] (stereo unspecified)	TDP-43 yeast inh 25.1µM, BCR signal inh inconclusive

Compound activity as filed in PubChem.
